The values below come from PubChem BioAssay (Tox21).

Records with an inconclusive call do not appear. Entries that show only a call come without a potency. Unmarked numbers belong to inactive results. Active and inactive are the calls of the source. Calls follow the shape of the dose curve; as a rule, active = well fitted cell-killing curve with a large enough effect in the repeat runs; inconclusive = weak or mixed curves, or effect the other way; inactive = no such curve, though single readings can be large or run the other way.
Potency is read from the fitted curve at half-maximal effect.

The assay can be described thus: qHTS assay to identify small molecule agonists of the estrogen receptor alpha (ER-alpha) signaling pathway in the presence of an antagonist - cell viability counter screen (AID 1259386). Also: nearly all actives have a fitted effect of over 30% in size. To be noted: VM7Luc4E2 viability, CellTiter-Fluor fluorescence, 22 h; series mostly up to 92.4 µM. A digest of the protocol: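 Cells are starved of estrogens for 5 days in charcoal-stripped serum, seeded for 24hr and co-treated with ICI-182,780 (10.0nM final) and test compounds. After 22hr at 37C, viability is read as CellTiter-Fluor fluorescence.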
For the compound `CO[C@@H]1[C@@H](O[C@@H]2O[C@H](C)[C@@H](O[C@H]3C[C@@](C)(O)[C@@H](O)[C@H](C)O3)[C@H](N(C)C)[C@H]2O)[C@@H](CC=O)C[C@@H](C)[C@@H](O[C@@H]2CC[C@H](N(C)C)[C@@H](C)O2)/C=C/C=C/C[C@@H](C)OC(=O)C[C@H]1OC(C)=O`, the Potency entry was “inactive”. Take `C=C[Si](OCC)(OCC)OCC`: the Potency result was “inactive”. `Cc1cc(C)n(CO)n1`: the Potency entry is “inactive”. For the compound `O=c1c2ccccc2oc2ccccc12`, the Potency result was “inactive”. Take `CCCCCCCCCCCCCCCCCCCl`: the activity change, negative = cytotoxicity is -0.0193% [at 8.39 µM]. For `CC(=O)Nc1cccc(N)c1`, the Potency result was “inactive”.

Consider `Cc1ccc(NC=O)c(C)c1`, for which the Potency entry was “inactive”. Still for that read-out and setting: the value for `Clc1nc2ccccc2nc1Cl` was “inactive”; that for `CC(=O)Oc1cccc2c1C(=O)c1c(OC(C)=O)cc(C(=O)O)cc1C2=O` was 29.8 µM (active); that for `CC(=O)c1ccc(Cl)c(Cl)c1Cl` was “inactive”.

Turning to `CCCc1nc(C)c2c(=O)[nH]c(-c3cc(S(=O)(=O)N4CCN(CC)CC4)ccc3OCC)nn12`, the Potency entry is “inactive”. Same read-out and setting: the value for `CCCCCCCCCC(C)C=O` (stereo not given) was “inactive”; that for `CC(C)(Cc1c[nH]c2ccccc12)NCC(O)COc1ccccc1C#N` (stereo not given) was “inactive”.

For the compound `Cc1nc2sccn2c(=O)c1CCN1CCC(=C(c2ccc(F)cc2)c2ccc(F)cc2)CC1`, the Potency entry was “inactive”. For `CC(Cc1ccccc1)(NC(=O)CN)c1ccccc1` (stereo not given), the Potency entry was “inactive”. As for `O=C(c1ccco1)N1CCNCC1`, the Potency result is “inactive”.

For the compound `CC(COc1ccccc1)NC(C)C(O)c1ccc(O)cc1` (stereo not given), the Potency entry was “inactive”. Still for that read-out and setting: the value for `CCc1cnc(C(=O)O)c(C(=O)O)c1` was “inactive”; that for `CCOc1ccccc1O` was “inactive”.

With `O=S(=O)(O)c1cc(Cl)c(Cl)cc1Cl`, the Potency result is “inactive”.
